The supplement of paper PMC11219838

system: Ditylenchus dipsaci; test: proportion of mobile D. dipsaci (mixed stage) relative to DMSO control (fraction of DMSO control); higher = more viable, less nematicidal, active = 0.86 or less; extreme values may be limits of the assay; conditions: 60 µM; 5 days; temperature: 20 °C
Method in brief: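 Mobility, expressed relative to DMSO controls, is the mean of two biological replicates. The test organisms were D. dipsaci grown on pea plants in Gamborg B-5 agar and extracted into water by filter funnel, with about 20 added per well of a 96-well plate in distilled water. Compound was pinned to 60 µM final (0.6% v/v DMSO), plates were sealed and shaken at 200 rpm for 5 days at 20 °C, and mobile worms were scored under a microscope once 2 µL 1 M NaOH had been added.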

| Compound | proportion of mobile D. dipsaci |
| --- | --- |
| Cc1cc(OCc2nc(-c3ccncc3)no2)cc(C)c1Cl | 1 (inactive) |
| Cc1ccc(-c2noc(COc3ccc(Cl)cc3C)n2)cc1 | 1 (inactive) |
| COc1cccc(OCc2nc(-c3cccc(C)c3)no2)c1 | 1 (inactive) |
| Cc1ncc2c(c1-c1noc(-c3ccccc3)n1)CCC2 | 1 (inactive) |
| Cc1ccc(-c2nc(-c3cccc(C)c3)no2)cc1 | 1 (inactive) |
| Cc1ccc(OCc2nc(-c3ccccc3)no2)cc1C | 1 (inactive) |
| Cc1ccc(-c2noc(-c3ccc4c(c3)OCCO4)n2)cc1 | 1 (inactive) |
| Cc1ccc(-c2noc(-c3ccco3)n2)s1 | 1 (inactive) |
| Fc1ccc(CSc2nnc(-c3ccccn3)o2)cc1 | 1 (inactive) |
| O=C(CSc1nnc(-c2cccc(Br)c2)o1)Nc1ccccn1 | 1 (inactive) |
| COc1nc(C)ccc1-c1noc(-c2ccc(C)cc2)n1 | 1 (inactive) |
| COc1ccc(C(=O)CSc2nnc(-c3cccc(Br)c3)o2)cc1 | 1 (inactive) |
| O=C(CSc1nnc(-c2ccncc2)o1)Nc1cc(C(F)(F)F)ccc1Cl | 1 (inactive) |
| Cc1cccc(C)c1NC(=O)CSc1nnc(-c2ccncc2)o1 | 1 (inactive) |
| Cc1ccc(OCc2nc(-c3ccc(F)cc3)no2)cc1C | 1 (inactive) |
| CCOc1ccccc1-c1nnc(SCc2ccccc2)o1 | 1 (inactive) |
| Brc1ccc(-c2nc(-c3ccc4c(c3)OCO4)no2)cc1 | 1 (inactive) |
| COc1ccc(C)cc1NC(=O)CSc1nnc(-c2ccc(Br)cc2)o1 | 1 (inactive) |
| Cc1ccc(-c2noc(-c3ccc(Br)cc3)n2)cc1 | 1 (inactive) |

| Compound | proportion of mobile D. dipsaci |
| --- | --- |
| Cc1ccc(-c2noc(-c3ccccc3C)n2)cc1 | 1 (inactive) |
| Clc1cccc(-c2nc(-c3ccccc3Cl)no2)c1 | 1 (inactive) |
| Brc1cccc(-c2nc(-c3ccncc3)no2)c1 | 1 (inactive) |
| Clc1ccc(OCc2nc(-c3ccncc3)no2)cc1 | 1 (inactive) |
| Cc1cc(Br)ccc1OCc1nc(-c2cccnc2)no1 | 1 (inactive) |
| CCCCCOC(=O)CSc1nnc(-c2ccc(Cl)cc2Cl)o1 | 1 (inactive) |
| Fc1cccc(-c2nc(-c3cccnc3)no2)c1 | 1 (inactive) |
| Cc1ccoc1-c1nnc(-c2ccco2)o1 | 0.833 (active) |
| Cc1ccc(CSc2nnc(-c3ccco3)o2)cc1 | 1 (inactive) |
| Cc1ccc(-c2noc(-c3ccc(Br)o3)n2)s1 | 1 (inactive) |
| COc1ccc(OCc2nc(-c3ccccc3)no2)cc1 | 1 (inactive) |
| Cc1cc(OC(C)c2nc(-c3cccnc3)no2)ccc1Cl (stereo not drawn) | 1 (inactive) |
| CCn1cc(C(=O)CSc2nnc(-c3ccccc3)o2)c2ccccc21 | 1 (inactive) |
| COc1ccccc1OCc1nc(-c2cccc(C)c2)no1 | 1 (inactive) |
| Clc1ccc(OCc2nc(-c3cccnc3)no2)c(Cl)c1 | 1 (inactive) |
| Brc1ccc(OCc2nc(-c3ccncc3)no2)cc1 | 1 (inactive) |
| O=C(Nc1cccc(-c2noc(COc3ccccc3)n2)c1)c1cccs1 | 1 (inactive) |
| Cc1ccc(-c2noc(COc3ccccc3C)n2)cc1 | 1 (inactive) |
| CCn1c(SCc2nc(-c3cccs3)no2)nnc1-c1ccco1 | 1 (inactive) |
